Assay outcomes (PubChem)
Rows were chosen to be rich in hits. Some 3.8% of all compounds tested hit in one or more screens of this group.
ATXN viability: cell viability loss in ATXN counter-screen; AID 651635; 400,000 compounds, 0.49% hits; S2 cells (HEK-293 line with an ATXN2-luciferase reporter) viability, CellTiter-Fluor protease fluorescence, 24 h; Potency, µM (top dose mostly 56.7 µM), actives largely listed as cytotoxic; further: nearly all actives have a fitted effect of over 40% in size
TGFb inhibitor: TGF-b pathway inhibition; HepG2 CAGA-GFP TGF-b/SMAD3 reporter, GFP fluorescence, 18 h; TGF-beta stimulated, 500 pg/mL final; Potency, µM (series often up to 46.1 µM), most hits filed as inhibitors; 410,000 compounds, 1.2% hits; AID 588855; further: nearly all actives have a fitted effect of over 65% in size
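Inhibition of TGF-beta-driven CAGA-GFP reporter expression in HEPG2 cells is measured by cellular GFP fluorescence after 18 h stimulation with 500 pg/mL recombinant TGF-beta in 1% FBS medium at 37 degrees C.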
HT1080-NT tox: kills 2HG-producing HT-1080-NT fibrosarcoma cells; HT-1080-NT fibrosarcoma viability, CellTiter-Glo ATP luminescence, 48 h; 360,000 compounds, 1.6% hits; Potency, µM (titrated, usually from 46.1 µM), most hits filed as cytotoxic;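 further: NT is the 2HG producing partner of a matched IDH1 knockdown line; nearly all actives have a fitted effect of over 55% in size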
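Fibrosarcoma NT cells, 750 per well in 5% FBS RPMI, were exposed to compound for 48 hours. Viability: CellTiter-Glo luminescence.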
HT1080 IDH1KD tx: HT-1080 IDH1 knockdown cell toxicity (counter line); HT-1080 IDH1 knockdown viability, ATP luminescence, 48 h; Potency, µM (series often up to 46.1 µM), hits mostly cytotoxic; 360,000 compounds, 2% hits
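HT-1080-IDH1KD cells (IDH1 knocked down), 750/well in RPMI with 5% FBS, treated with compound 48 h at 37 degrees C. Viability by CellTiter-Glo luminescence, normalised to DMSO and no-cell wells; concentration-response curves classed.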
ATXN2 expr inh: ATXN2 expression inhibition; HEK-293 ATXN2-luciferase reporter, luminescence, 24 h; Potency, µM (series often up to 57 µM), most hits filed as inhibitors; 360,000 compounds, 0.72% hits; further: nearly all actives have a fitted effect of over 55% in size
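qHTS (up to 57 uM final) was run with 24 h compound exposure of reporter cells at 37 °C. Each well was multiplexed: SteadyGlo luminescence measured ATXN2-luciferase expression after a fluorogenic Gly-Phe-AFC viability readout (25 uM final).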
HepG2 viability: counter-screen for TGF-b inhibitors: cytotoxicity in HepG2 cells. HepG2 CAGA-GFP viability, ATP luminescence, 18 h. Potency, µM (titrated, usually from 46.1 µM), actives largely listed as cytotoxic. 410,000 compounds, 0.76% hits
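CellTiter-Glo luminescence gave cytotoxicity after 18 hours at 37 degrees C. The cells were HepG2 CAGA-GFP in 1% FBS DMEM, stimulated with 500 pg/mL TGF-beta after compound addition. %Activity was normalised to no-cell wells (complete cell-killing) and DMSO (no toxicity), and curves were fitted and classified.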
SKNSH spheroid: kills SK-N-SH neuroblastoma spheroids in orthogonal 3D test | shares compounds with ATXN2 expr inh | SK-N-SH 3D spheroid viability, PI/Hoechst imaging, 72 h | Potency, µM (top dose mostly 30.7 µM), hits mostly inhibitors | 65 compounds, 70% hits
SJ-GBM2 3D tox: lowers viability of SJ-GBM2 3D spheroids; shares compounds with ATXN2 expr inh; SJ-GBM2 3D spheroid viability, PI/Hoechst imaging, 72 h; Potency, µM (doses to about 30.7 µM), hits mostly inhibitors; 65 compounds, 80% hits; AID 1347136
Daoy 3D tox: Daoy 3D spheroid viability loss; shares compounds with ATXN2 expr inh; Daoy 3D spheroid viability, PI/Hoechst imaging, 72 h; Potency, µM (top dose mostly 30.7 µM), most hits filed as inhibitors; 65 compounds, 50% hits
TC32 3D caspase: activates caspase in TC32 3D spheroids. shares compounds with ATXN2 expr inh. TC32 3D spheroids, caspase-3/7 fluorescence imaging, 24 h. Potency, µM (series often up to 30.7 µM), hits mostly inhibitors. 65 compounds, 30% hits. AID 1347138
TC32 3D tox: reduced viability of TC32 3D spheroids, orthogonal test; shares compounds with ATXN2 expr inh; TC32 3D spheroid viability, PI/Hoechst imaging, 72 h; Potency, µM (top dose mostly 30.7 µM), most hits filed as inhibitors; 65 compounds, 60% hits; AID 1347139
MG63 3D tox: kills MG-63 (6-TG R) spheroids in orthogonal 3D test; shares compounds with ATXN2 expr inh; MG-63 (6-TG R) 3D spheroid viability, PI/Hoechst imaging, 72 h; Potency, µM (titrated, usually from 30.7 µM), hits mostly inhibitors; 65 compounds, 50% hits
RD 3D tox: kills RD rhabdomyosarcoma spheroids in orthogonal 3D test. Potency, µM (top dose mostly 30.7 µM), usual class: inhibitors. AID 1347141. RD rhabdomyosarcoma 3D spheroid viability, PI/Hoechst imaging, 72 h. 65 compounds, 50% hits. shares compounds with ATXN2 expr inh
Numbers stand for hits; 0 = inactive; ? = inconclusive; - = no result shown; ! = not confirmed by another sample. The call rests on the fitted dose curve; in most records, active means well fitted curve in the direction sought with a large enough effect; inconclusive means small, poorly fitted or top-dose-only effect, or another doubt; inactive means no such curve, though single readings can be large; an effect the other way counts as inactive or inconclusive.

SMILES | ATXN viability | TGFb inhibitor | HT1080-NT tox | HT1080 IDH1KD tx | ATXN2 expr inh | HepG2 viability | SKNSH spheroid | SJ-GBM2 3D tox | Daoy 3D tox | TC32 3D caspase | TC32 3D tox | MG63 3D tox | RD 3D tox
COc1cccc2c1C(=O)c1c(O)c3c(c(O)c1C2=O)C[C@@](O)(C(=O)CO)C[C@@H]3O[C@H]1C[C@H](N)[C@@H](O)[C@H](C)O1 | - | 3.16µM | 0.259µM | 0.517µM | 0.432µM! | 0 | 0.511µM | 0.909µM | 1.62µM | 1.02µM | 0.81µM | 5.11µM | 9.09µM
CC(=NNC(=S)Nc1ccc(C)cc1)c1ccccn1 | 0 | ? | ? | ? | 0 | 0 | - | - | - | - | - | - | -
COc1c(C)c2c(c(O)c1C/C=C(\C)CCC(=O)OCCN1CCOCC1)C(=O)OC2 | ? | - | - | - | 0 | - | ? | 0.228µM | ? | 0 | ? | 0.81µM | ?
C[C@@H]1C[C@H]2[C@@H]3CCC4=CC(=O)C=C[C@]4(C)[C@@]3(Cl)[C@@H](O)C[C@]2(C)[C@@]1(OC(=O)c1ccco1)C(=O)CCl | ? | 0 | 16.4µM | ? | ? | 0 | 0 | ? | 0 | 0 | 0 | 0 | 0
CC(C)(C)C(=O)OCOP(=O)(COCCn1cnc2c(N)ncnc21)OCOC(=O)C(C)(C)C | 0 | - | - | - | 3.55µM! | - | 5.11µM | 4.06µM | ? | 0 | 2.56µM | ? | ?
Cc1nc2ncccn2c1-c1csc(Nc2ccc(O)cc2)n1 | 0 | 0 | 0 | ? | 0 | 0 | - | - | - | - | - | - | -
C[C@H]1[C@@H](OC(=O)CCC(=O)O)O[C@@H]2O[C@@]3(C)CC[C@@H]4[C@H](C)CC[C@@H]1[C@@]24OO3 | - | - | - | - | ? | - | ? | 1.28µM | 0 | ? | ? | ? | 0.909µM
CCc1nc(N)nc(N)c1-c1ccc(Cl)cc1 | 0 | ? | 0.82µM | 1.16µM | ? | 0 | ? | 0.909µM | ? | 0 | ? | ? | ?
COc1ccc(-c2ccc3ncc4c(c3c2)n(-c2ccc(N3CCNCC3)c(C(F)(F)F)c2)c(=O)n4C)cn1 | - | - | - | - | 7.69µM | - | 0.25µM | 0.0314µM | 0.0056µM | 0.498µM | 0.125µM | 0.0056µM | 0.158µM
Oc1c(Cl)cc(Cl)cc1/C=C/c1ccc2cccc(O)c2n1 | 0 | ? | ? | ? | ? | 0 | - | - | - | - | - | - | -
Nc1nc(Cl)nc2c1ncn2[C@@H]1O[C@H](CO)[C@@H](O)[C@@H]1F | ? | - | - | - | 1µM | - | 0 | 0.0228µM | ? | 0 | 5.11µM | 0.162µM | ?
COc1ccc(-c2nc(N3CCOCC3)c3sc(CN(C)c4ncc(C(=O)NO)cn4)cc3n2)cn1 | - | - | - | - | 0 | - | 5.11µM | 11.4µM | 5.11µM | 0 | 0 | ? | 0
Nc1ncnc2c1nc(Sc1ccc(Cl)cc1)n2[C@H]1OC2COP(=O)(O)O[C@H]2[C@@H]1O (stereo not given in full) | - | - | 0 | 0 | - | - | - | - | - | - | - | - | -
Cc1ccc(-c2nnc(N3CCN(C(=O)COc4ccccc4)CC3)c3ccccc23)cc1 | 0 | ? | ? | ? | ? | 0 | - | - | - | - | - | - | -
COc1ccc(C(=O)O/N=C2\C(=O)N(C)c3ccccc32)cc1 | 0 | 0 | 0 | 0 | - | 0 | - | - | - | - | - | - | -
O=C(Nc1ccc(OC(F)(F)F)cc1)c1sccc1NCc1ccnc2ccccc12 | - | - | - | - | 0 | - | - | - | - | - | - | - | -
COc1cc(=O)n2c(c1C(=O)NCc1nccs1)CCN(Cc1ccccc1F)CC2 | 0 | - | - | - | - | - | - | - | - | - | - | - | -
COc1ccc([C@H]2CC(=O)C=C(c3cc(C=O)ccc3OC)C2)cc1OC | 0 | 0 | 0 | 0 | 0 | 0 | - | - | - | - | - | - | -
C[C@]12C=CC(=O)C=C1CC[C@H]1[C@@H]3C[C@@H](O)[C@](O)(C(=O)CO)[C@@]3(C)C[C@H](O)[C@@]12F | 0 | 0 | 0 | ? | 0 | 0 | ? | 0.456µM | 0 | ? | 7.22µM | 0 | 0
CCn1cc(C(=O)NCc2ccccc2)c(=O)c2cc(S(=O)(=O)N3CCCCCC3)ccc21 | 0 | 0 | - | - | 0 | 0 | - | - | - | - | - | - | -
CC(=O)[C@]1(O)Cc2c(O)c3c(c(O)c2[C@@H](O[C@H]2C[C@H](N)[C@H](O)[C@H](C)O2)C1)C(=O)c1ccccc1C3=O | - | 0 | 3.26µM | 0.326µM | 12.6µM! | 0 | 0.0909µM | 0.162µM | 1.81µM | 7.22µM | 0.204µM | 1.14µM | 1.62µM
COc1ccc(C)cc1NCc1cccc(OC)c1OC | 0 | 0 | 0 | 0 | 0 | 0 | - | - | - | - | - | - | -
